Laboratory results taken from the supplement of paper PMC12645437, “Orthogonal IMiD-Degron Pairs Induce Selective Protein Degradation in Cells” (ACS Chemical Biology, 2025).
Whole data set: some 8,300 sequences, median “log2 fold change of degron read counts, EGFP-low vs EGFP+ sorted cells (limma voom), compound-induced degradation” near -1.1, cut for the highest 2% near 3.2. The full list was thinned out, with the highest values kept by preference.

T1: CRBN, Q96SW2
T1 chain: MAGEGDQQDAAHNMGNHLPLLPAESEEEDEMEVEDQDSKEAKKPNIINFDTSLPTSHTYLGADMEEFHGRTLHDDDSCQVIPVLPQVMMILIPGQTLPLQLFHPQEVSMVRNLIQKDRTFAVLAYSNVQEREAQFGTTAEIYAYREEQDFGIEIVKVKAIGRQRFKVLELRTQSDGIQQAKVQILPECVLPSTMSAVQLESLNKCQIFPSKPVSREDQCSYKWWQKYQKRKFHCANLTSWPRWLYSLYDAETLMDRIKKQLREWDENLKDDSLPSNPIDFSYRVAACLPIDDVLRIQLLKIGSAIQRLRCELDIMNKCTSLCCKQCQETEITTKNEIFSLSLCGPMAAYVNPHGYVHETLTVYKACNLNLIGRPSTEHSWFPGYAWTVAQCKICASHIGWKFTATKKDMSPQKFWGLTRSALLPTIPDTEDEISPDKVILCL


Target: T1, CRBN, Q96SW2
Assay: log2 fold change of degron read counts, EGFP-low vs EGFP+ sorted cells (limma voom), compound-induced degradation; higher = more compound-induced degradation of the degron-EGFP fusion; degrons are variants of IKZF1/3 zinc finger 2; compound dose not given here
Settings: Jurkat, 18 h
[1] = compound: compound 19 (5-tert-butyl-thalidomide)
[2] = compound: compound 22 (5-morpholino-thalidomide)
[3] = compound: compound 33 (diphenyl IMiD analogue)
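Further: pooled lentiviral library of zinc finger degron-EGFP fusions in mCherry-positive Jurkat cells, FACS-sorted after compound exposure, with degron abundance counted by next-generation sequencing.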

| Sequence | log2 fold change of degron read counts [1] | log2 fold change of degron read counts [2] | log2 fold change of degron read counts [3] | log2 fold change of degron read counts (compound: thalidomide) |
| --- | --- | --- | --- | --- |
| FVCPICGRNFTQKGNLLRHIKL [46F_47V_49P_50I_52G_53R_54N_55F_67L_, Q9UKT9] | -1.5 | 0.0165 | -0.308 | 1.47 |
| FDCNICGAGFTQKGNLLRHIKL [46F_47D_49N_50I_52G_53A_54G_55F_67L_, Q9UKT9] | -0.56 | -1.59 | -0.734 | -0.131 |
| FGCNQCGRQFTQKGNLLRHIKL [46F_47G_49N_50Q_52G_53R_54Q_55F_67L_, Q9UKT9] | -1.78 | -3.61 | -1.87 | -1.99 |
| FECNQCGAQFTQKGNLLRHIKL [46F_47E_49N_50Q_52G_53A_54Q_55F_67L_, Q9UKT9] | -3.22 | -3.17 | -2.23 | -1.78 |
| FSCEVCGAVFTQKGNLLRHIKL [46F_47S_49E_50V_52G_53A_54V_55F_67L_, Q9UKT9] | 2.19 | 1.99 | 2.31 | 0.741 |
| FFCEVCGAVFTQKGNLLRHIKL [46F_47F_49E_50V_52G_53A_54V_55F_67L_, Q9UKT9] | 2.87 | 3.44 | 1.92 | 1.04 |
| FTCEVCGAVFTQKGNLLRHIKL [46F_47T_49E_50V_52G_53A_54V_55F_67L_, Q9UKT9] | -0.209 | 1.43 | 1.81 | 2.36 |
| FKCEVCGAVFTQKGNLLRHIKL [46F_47K_49E_50V_52G_53A_54V_55F_67L_, Q9UKT9] | -2.3 | -3.46 | -2.84 | -1.47 |
| FLCEVCGAVFTQKGNLLRHIKL [46F_47L_49E_50V_52G_53A_54V_55F_67L_, Q9UKT9] | -1.19 | -1.32 | 0.896 | 1.47 |
| FQCEVCGAVFTQKGNLLRHIKL [46F_47Q_49E_50V_52G_53A_54V_55F_67L_, Q9UKT9] | -0.43 | 2.76 | 2.39 | 3.71 |
| FDCEVCGAVFTQKGNLLRHIKL [46F_47D_49E_50V_52G_53A_54V_55F_67L_, Q9UKT9] | -0.0916 | -0.965 | 0.432 | 0.0687 |
| FHCEVCGAVFTQKGNLLRHIKL [46F_47H_49E_50V_52G_53A_54V_55F_67L_, Q9UKT9] | 0.991 | 1.24 | 1.22 | -0.292 |
| FVCEVCGAVFTQKGNLLRHIKL [46F_47V_49E_50V_52G_53A_54V_55F_67L_, Q9UKT9] | -0.567 | 1.18 | 2.1 | 2.01 |
| FWCEVCGAVFTQKGNLLRHIKL [46F_47W_49E_50V_52G_53A_54V_55F_67L_, Q9UKT9] | 2.83 | 3.43 | 2.51 | 0.594 |
| FCCEVCGAVFTQKGNLLRHIKL [46F_47C_49E_50V_52G_53A_54V_55F_67L_, Q9UKT9] | 1.18 | 1.8 | 2.68 | 1.79 |
| FACEVCGAVFTQKGNLLRHIKL [46F_47A_49E_50V_52G_53A_54V_55F_67L_, Q9UKT9] | 3.24 | 2.04 | 1.3 | 0.155 |
| FRCSVCGHRFTQKGNLLRHIKL [46F_47R_49S_50V_52G_53H_54R_55F_67L_, Q9UKT9] | -2.02 | -2.85 | -2.44 | -2.23 |
| FYCNQCGHGFTQKGNLLRHIKL [46F_47Y_49N_50Q_52G_53H_54G_55F_67L_, Q9UKT9] | -2.38 | -2.88 | -2.5 | -2.33 |
